Reference: PubChem BioAssay AID1159580 (chemical genetic matrix, 2015)
The campaign covered roughly 5,500 compounds. About 2,000 (36%) were called active. Another 18% or so got no clear call; they are omitted. Cut-off read from the data, not from the text of the source: active = normalized growth mostly below about 0.91 (no sharp cut-off); inconclusive = no clear call, values can overlap the other calls; inactive = mostly above about 0.92. The list shows a part of the results.

Assay: chemical genetic growth profiling, strain panel (AID 1159580);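 note: tested at 20 µM; growth read once vehicle control cultures reached saturation at 30 °C; 1 = growth at the plate median or of vehicle wells; lower values mean less growth of the strain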
Settings: growth OD

Measured: normalized growth

CC1(C)C=Cc2cc3ccc(=O)oc3cc2O1
active: S. cerevisiae deletion strains, locus YJR066W, strain TOR1, stronger effect = lower value 0.793 | S. cerevisiae deletion strains, locus YKR091W, strain srl3, stronger effect = lower value 0.924 | S. cerevisiae deletion strains, locus YLL001W, strain dnm1, stronger effect = lower value 0.876 | S. cerevisiae deletion strains, locus YLR113W, strain HOG1, stronger effect = lower value 0.729 | S. cerevisiae deletion strains, locus YLR258W, strain gsy2, stronger effect = lower value 0.895 | S. cerevisiae deletion strains, locus YLR262C, strain YPT6 (second series), stronger effect = lower value 0.815 | S. cerevisiae deletion strains, locus YLR342W, strain FKS1, stronger effect = lower value 0.909 | S. cerevisiae deletion strains, locus YLR370C, strain arc18, stronger effect = lower value 0.873 | S. cerevisiae deletion strains, locus YLR371W, strain rom2, stronger effect = lower value 0.906 | S. cerevisiae deletion strains, locus YML120C, strain ndi1, stronger effect = lower value 0.85 | S. cerevisiae deletion strains, locus YMR129W, stronger effect = lower value 0.923 | S. cerevisiae deletion strains, locus YNL071W, strain lat1, stronger effect = lower value 0.863 | S. cerevisiae deletion strains, locus YNL209W, strain ssb2, stronger effect = lower value 0.923 | S. cerevisiae deletion strains, locus YOR083W, strain WHI5, stronger effect = lower value 0.844 | S. cerevisiae deletion strains, locus YOR106W, strain vam3, stronger effect = lower value 0.821 | S. cerevisiae deletion strains, locus YOR231W, strain MKK1, stronger effect = lower value 0.857 | S. cerevisiae deletion strains, locus YOR270C, strain vph1, stronger effect = lower value 0.731 | S. cerevisiae deletion strains, locus YOR290C, strain snf2, stronger effect = lower value 0.783 | S. cerevisiae deletion strains, locus YPL051W, strain arl3, stronger effect = lower value 0.906 | S. cerevisiae deletion strains, locus YPL078C, strain atp4, stronger effect = lower value 0.82 | S. cerevisiae deletion strains, locus YPL106C, strain sse1, stronger effect = lower value 0.843 | S. cerevisiae deletion strains, locus YPL256C, strain CLN2, stronger effect = lower value 0.776
inactive: S. cerevisiae deletion strains, locus YJR075W, strain HOC1, stronger effect = lower value 0.941 | S. cerevisiae deletion strains, locus YKL009W, strain mrt4, stronger effect = lower value 0.921 | S. cerevisiae deletion strains, locus YKL068W, stronger effect = lower value 0.966 | S. cerevisiae deletion strains, locus YKL085W, strain MDH1 (second series), stronger effect = lower value 0.973 | S. cerevisiae deletion strains, locus YKL085W, strain MDH1, stronger effect = lower value 0.973 | S. cerevisiae deletion strains, locus YKL160W, strain elf1, stronger effect = lower value 0.909 | S. cerevisiae deletion strains, locus YKR001C, strain vps1, stronger effect = lower value 0.907 | S. cerevisiae deletion strains, locus YKR026C, strain gcn3, stronger effect = lower value 0.942 | S. cerevisiae deletion strains, locus YLL026W, stronger effect = lower value 0.934 | S. cerevisiae deletion strains, locus YLL041C, strain sdh2, stronger effect = lower value 0.937 | S. cerevisiae deletion strains, locus YLR027C, strain aat2, stronger effect = lower value 0.942 | S. cerevisiae deletion strains, locus YLR039C, strain RIC1, stronger effect = lower value 0.91 | S. cerevisiae deletion strains, locus YLR058C, strain SHM2, stronger effect = lower value 0.965 | S. cerevisiae deletion strains, locus YLR102C, strain apc9, stronger effect = lower value 0.969 | S. cerevisiae deletion strains, locus YLR221C, strain rsa3, stronger effect = lower value 0.93 | S. cerevisiae deletion strains, locus YLR268W, strain sec22, stronger effect = lower value 0.985 | S. cerevisiae deletion strains, locus YLR320W, strain mms22, stronger effect = lower value 0.891 | S. cerevisiae deletion strains, locus YLR330W, strain CHS5, stronger effect = lower value 0.984 | S. cerevisiae deletion strains, locus YLR342W, strain FKS1 (second series), stronger effect = lower value 0.87 | S. cerevisiae deletion strains, locus YLR357W, strain rsc2, stronger effect = lower value 0.979 | S. cerevisiae deletion strains, locus YLR384C, strain iki3, stronger effect = lower value 0.948 | S. cerevisiae deletion strains, locus YLR418C, strain cdc73, stronger effect = lower value 0.851 | S. cerevisiae deletion strains, locus YML016C, strain PPZ1, stronger effect = lower value 0.986 | S. cerevisiae deletion strains, locus YML032C, strain rad52, stronger effect = lower value 0.923 | S. cerevisiae deletion strains, locus YML124C, strain tub3, stronger effect = lower value 0.96 | S. cerevisiae deletion strains, locus YMR058W, strain fet3, stronger effect = lower value 0.925 | S. cerevisiae deletion strains, locus YMR078C, strain ctf18, stronger effect = lower value 0.95 | S. cerevisiae deletion strains, locus YMR125W, strain sto1, stronger effect = lower value 0.999 | S. cerevisiae deletion strains, locus YMR205C, strain PFK2, stronger effect = lower value 0.923 | S. cerevisiae deletion strains, locus YMR223W, strain ubp8, stronger effect = lower value 0.908 | S. cerevisiae deletion strains, locus YMR231W, strain pep5, stronger effect = lower value 0.976 | S. cerevisiae deletion strains, locus YMR263W, strain SAP30, stronger effect = lower value 0.977 | S. cerevisiae deletion strains, locus YMR307W, strain GAS1, stronger effect = lower value 1.06 | S. cerevisiae deletion strains, locus YNL067W, strain RPL9B, stronger effect = lower value 0.957 | S. cerevisiae deletion strains, locus YNL128W, strain TEP1, stronger effect = lower value 1 | S. cerevisiae deletion strains, locus YNL183C, strain NPR1, stronger effect = lower value 0.843 | S. cerevisiae deletion strains, locus YNL233W, strain BNI4, stronger effect = lower value 0.941 | S. cerevisiae deletion strains, locus YNL248C, strain rpa49, stronger effect = lower value 0.916 | S. cerevisiae deletion strains, locus YNL250W, strain rad50, stronger effect = lower value 0.965 | S. cerevisiae deletion strains, locus YNL271C, strain bni1, stronger effect = lower value 0.958 | S. cerevisiae deletion strains, locus YNL298W, strain CLA4, stronger effect = lower value 0.97 | S. cerevisiae deletion strains, locus YNL307C, strain MCK1, stronger effect = lower value 0.943 | S. cerevisiae deletion strains, locus YNL322C, strain KRE1 (second series), stronger effect = lower value 0.917 | S. cerevisiae deletion strains, locus YNR049C, strain mso1, stronger effect = lower value 0.925 | S. cerevisiae deletion strains, locus YNR052C, strain pop2, stronger effect = lower value 0.971 | S. cerevisiae deletion strains, locus YOL006C, strain TOP1, stronger effect = lower value 0.75 | S. cerevisiae deletion strains, locus YOL012C, strain htz1 0.855 | S. cerevisiae deletion strains, locus YOL147C, strain pex11, stronger effect = lower value 0.964 | S. cerevisiae deletion strains, locus YOR001W, strain rrp6, stronger effect = lower value 0.895 | S. cerevisiae deletion strains, locus YOR061W, strain CKA2, stronger effect = lower value 1 | S. cerevisiae deletion strains, locus YOR069W, strain VPS5, stronger effect = lower value 0.99 | S. cerevisiae deletion strains, locus YOR070C, strain gyp1, stronger effect = lower value 0.981 | S. cerevisiae deletion strains, locus YOR080W, strain dia2, stronger effect = lower value 0.964 | S. cerevisiae deletion strains, locus YOR136W, strain idh2, stronger effect = lower value 0.968 | S. cerevisiae deletion strains, locus YOR144C, strain elg1, stronger effect = lower value 0.972 | S. cerevisiae deletion strains, locus YOR184W, strain ser1, stronger effect = lower value 0.892 | S. cerevisiae deletion strains, locus YOR265W, strain rbl2, stronger effect = lower value 0.935 | S. cerevisiae deletion strains, locus YOR316C, strain cot1, stronger effect = lower value 0.978 | S. cerevisiae deletion strains, locus YPL055C, strain LGE1, stronger effect = lower value 0.951 | S. cerevisiae deletion strains, locus YPL240C, strain hsp82, stronger effect = lower value 0.936 | S. cerevisiae deletion strains, locus YPR119W, strain clb2, stronger effect = lower value 0.953 | S. cerevisiae deletion strains, locus YPR141C, strain kar3, stronger effect = lower value 0.957 | S. cerevisiae deletion strains, locus YPR163C, strain tif3, stronger effect = lower value 0.983 | S. cerevisiae deletion strains, locus YPR167C, strain met16, stronger effect = lower value 0.948 | S. cerevisiae deletion strains, strain wtn01, stronger effect = lower value 0.927 | S. cerevisiae strains, strain wild type, stronger effect = lower value 0.974
